The target of test [1] is Thyroid hormone receptor beta (Homo sapiens) (UniProt P10828). Nature of the test: qHTS assay for small molecule antagonists of thyroid hormone receptor beta signaling (AID 588547; active means well fitted inhibition curve with a large enough effect in the signal ratio, with a control signal flat, not every such curve was filed as active; the % refers to the signal ratio;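 further: cells stimulated with 0.4 nM T3 agonist during compound exposure; on the % scale 0 is the no-effect control and ±100 the full control effect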). The conditions noted are these: TR-UAS-bla HEK293, beta-lactamase ratio, antagonist mode, 18 h. In outline:
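TR-UAS-bla GripTite HEK293 cells in 2% charcoal/dextran FBS medium; compounds 0.59 nM to 92 uM with T3 at 0.4nM final, 18 h at 37 C. Beta-lactamase read by CCF4 fluorescence (460/530 nm); Hill fits gave IC50 and efficacy.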
(In general: Quantitative high-throughput screening tests each substance at several concentrations.)

Test [2] has as its target Luciferin 4-monooxygenase (Photinus pyralis) (UniProt P08659). The test can be described thus: Biochemical firefly luciferase enzyme assay for NPC (AID 624030).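 Further: purified P. pyralis luciferase at 10 nM with luciferin and ATP substrate; 0% = DMSO and -100% = full luciferase inhibition by PTC124 control; nearly all actives have a fitted effect of over 70% in size.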 To be noted: purified P. pyralis luciferase, luminescence, 5 min; series mostly up to 58.6 µM. In outline: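 Purified P. pyralis luciferase at 10 nM in 50 mM Tris Acetate (final), luminescence read within 5 minutes of enzyme addition to compounds. Activity normalised to PTC124 versus DMSO; concentration-response curves classed by r2, magnitude and activity.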

Test [3] in a line: S16 Schwann cell viability assay (CellTiter-Glo assay) (AID 624031).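 Further: cellular ATP luminescence as a viability measure; plate controls were DMSO-treated cells for no effect and cell-free wells for full effect; nearly all actives have a fitted effect of over 70% in size.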 To be noted: S16 rat Schwann cells viability, 24 h; series mostly up to 57.5 µM. The gist of the method: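 Native S16 Schwann cells (rat), serum-containing medium, overnight attachment then 24 h drug exposure at 37 °C/5% CO2. CellTiter-Glo ATP signal; normalized to cell-free and vehicle wells.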
In general terms: In ATP-based viability assays light output follows the ATP content of the culture.

The target of test [4] is Voltage-gated inwardly rectifying potassium channel KCNH2 (Homo sapiens) (UniProt Q12809). The test can be described thus: qHTS Assay for Small Molecule Inhibitors of the Human hERG Channel Activity (AID 588834).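 Further: top concentration of the series differs between compounds; on the % scale 0 is the no-effect control and ±100 the full control effect; lower thallium flux fluorescence means stronger hERG block; nearly all actives have a fitted effect of over 50% in size.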 To be noted: U2OS BacMam hERG, FluxOR thallium flux fluorescence; series mostly up to 46.1 µM. In outline: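 Cells were infected with hERG-BacMam virus for 4 hrs at room temperature, grown overnight, then seeded at 2000/well. After dye loading and roughly 10 min compound treatment, thallium influx was triggered and fluorescence recorded.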

Test [5] can be described thus: Cytotoxicity counterscreen for NFkB agonists and antagonists (AID 624476). Further: potency means the concentration at half of the fitted maximal effect. The conditions noted are these: NFkB reporter cell line viability counterscreen; series mostly up to 46.1 µM. (In general: Counterscreens check selectivity or assay interference.)
The nature of test [6]: qHTS Assay for Identification of Small Molecule Agonists for NFkB Signaling Pathway. (AID 624478).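 Further: compounds tested together with TNF alpha at its EC50 of 10 pM; 0% is about no effect.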 To be noted: NFkB pathway reporter cell assay, agonist mode, cells co-stimulated with 10 pM TNF alpha; series mostly up to 46.1 µM. The gist of the method: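 Compounds were added with 10 pM TNF alpha (EC50 level) to ME-180 NFkB-bla cells in low-serum Opti-MEM and incubated 5 hrs at 37 C. Beta-lactamase FRET read-out used 405 nm excitation and 460 and 530 nm emission.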

The nature of test [7]: qHTS Assay for Identification of Small Molecule Antagonists for NFkB Signaling Pathway. (AID 624479; calls by dose curve; further: potency means the concentration at half of the fitted maximal effect). The conditions noted are these: NFkB pathway reporter cell assay, antagonist mode; series mostly up to 38.3 µM.
A short description of test [8]: Cell Proliferation Assay against the TMD8 Cell Line (AID 651645).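 Further: cells exposed to compound for 48 h before reading.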 To be noted: TMD8 DLBCL cell line proliferation/viability; at 46.1 µM (top of the series). The gist of the method: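 Seed log-phase TMD8 cells in RPMI containing 5% FBS, add compounds at once, incubate 48 hours at 37C. Equilibrate to room temperature, add CellTiter-Glo, read luminescence after 15 minutes and express relative to DMSO and bortezomib controls.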

A short description of test [9]: Cell Proliferation Assay against the HBL1 Cell Line (AID 651646).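 Further: cells exposed to compound for 48 h before reading.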 The conditions noted are these: HBL1 DLBCL cells; at 46.1 µM (top of the series). In outline:
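HBL1, 500 cells/well, RPMI no phenol red + 5% FBS; cpd pinned, 48 h 37C/5% CO2; CellTiter-Glo, 15 min RT, luminescence. % activity: DMSO = 100%, bortezomib 9.2 uM final = 0%.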

Test [10] is described as follows: qHTS assay for small molecule agonists of the antioxidant response element (ARE) signaling pathway (AID 651741; active means well fitted activation curve with a large enough effect in the signal ratio; the % refers to the signal ratio; further: potency means the concentration at half of the fitted maximal effect). To be noted: HepG2 ARE-bla reporter, beta-lactamase FRET ratio, 16 h; series mostly up to 96 µM. In outline: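 Stably integrated ARE-beta-lactamase reporter HepG2 cells; 16 h compound incubation, 37 C; LiveBLAzer FRET substrate 2 h at room temperature; fluorescence intensity.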

A short description of test [11]: qHTS assay for small molecule activators of the p53 signaling pathway (AID 651743; active means well fitted activation curve with a large enough effect in the signal ratio, not every such curve was filed as active; the % refers to the signal ratio; further: % of control where 0% means no effect). To be noted: HCT-116 p53RE-bla, beta-lactamase FRET ratio, 16 h; stronger effect = higher value. The gist of the method: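 Following 16 hours of compound exposure at 37 C, HCT-116 cells bearing the p53RE-bla reporter were loaded with LiveBLAzer B/G FRET substrate for 2 hours at room temperature and fluorescence intensity was recorded.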

Test [12] can be described thus: S16 Schwann cell PMP22 intronic element firefly luciferase assay (AID 624032).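 Further: plate controls were DMSO for no effect and PTC124 positive control mean for full effect; nearly all actives have a fitted effect of over 30% in size.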 The conditions noted are these: S16 rat Schwann cells, PMP22 element FLuc, 24 h; series mostly up to 57.5 µM. In outline: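 Rat S16 Schwann cells stably carrying firefly luciferase driven by a PMP22 intronic element, in 10% FBS, treated 24 h at 37 C. ONE-Glo luminescence normalized to PTC124 control and DMSO (0%); curves classed by r2, magnitude and activity.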

Several values for one entry are separate records, joined by “and”; a condition that tells them apart may be missing. Equal values may be shown once. Inconclusive results are not listed. Activity calls are given as the source filed them. Unless noted, the call rests on the fitted dose curve; in most records, active means well fitted curve in the direction sought with a large enough effect; inconclusive means small, poorly fitted or top-dose-only effect, or another doubt; inactive means no such curve, though single readings can be large; an effect the other way counts as inactive or inconclusive.

Luciferin 4-monooxygenase (Photinus pyralis), sequence (P08659 whole entry, looked up): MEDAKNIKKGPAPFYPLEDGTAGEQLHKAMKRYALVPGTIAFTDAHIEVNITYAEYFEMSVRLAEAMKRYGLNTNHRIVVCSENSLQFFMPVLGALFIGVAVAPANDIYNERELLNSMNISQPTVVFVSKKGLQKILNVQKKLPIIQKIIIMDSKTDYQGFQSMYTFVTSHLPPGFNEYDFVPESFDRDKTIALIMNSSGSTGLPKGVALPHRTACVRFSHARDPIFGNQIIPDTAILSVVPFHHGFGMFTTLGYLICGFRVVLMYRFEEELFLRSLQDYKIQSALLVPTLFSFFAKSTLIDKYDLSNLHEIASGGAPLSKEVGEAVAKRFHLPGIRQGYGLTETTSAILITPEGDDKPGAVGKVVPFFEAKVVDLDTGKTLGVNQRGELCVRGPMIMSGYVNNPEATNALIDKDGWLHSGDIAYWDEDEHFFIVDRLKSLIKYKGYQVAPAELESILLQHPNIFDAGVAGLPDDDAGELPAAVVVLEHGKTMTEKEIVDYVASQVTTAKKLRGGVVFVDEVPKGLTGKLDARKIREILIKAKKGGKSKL
Voltage-gated inwardly rectifying potassium channel KCNH2 (Homo sapiens), sequence (Q12809 whole entry, looked up): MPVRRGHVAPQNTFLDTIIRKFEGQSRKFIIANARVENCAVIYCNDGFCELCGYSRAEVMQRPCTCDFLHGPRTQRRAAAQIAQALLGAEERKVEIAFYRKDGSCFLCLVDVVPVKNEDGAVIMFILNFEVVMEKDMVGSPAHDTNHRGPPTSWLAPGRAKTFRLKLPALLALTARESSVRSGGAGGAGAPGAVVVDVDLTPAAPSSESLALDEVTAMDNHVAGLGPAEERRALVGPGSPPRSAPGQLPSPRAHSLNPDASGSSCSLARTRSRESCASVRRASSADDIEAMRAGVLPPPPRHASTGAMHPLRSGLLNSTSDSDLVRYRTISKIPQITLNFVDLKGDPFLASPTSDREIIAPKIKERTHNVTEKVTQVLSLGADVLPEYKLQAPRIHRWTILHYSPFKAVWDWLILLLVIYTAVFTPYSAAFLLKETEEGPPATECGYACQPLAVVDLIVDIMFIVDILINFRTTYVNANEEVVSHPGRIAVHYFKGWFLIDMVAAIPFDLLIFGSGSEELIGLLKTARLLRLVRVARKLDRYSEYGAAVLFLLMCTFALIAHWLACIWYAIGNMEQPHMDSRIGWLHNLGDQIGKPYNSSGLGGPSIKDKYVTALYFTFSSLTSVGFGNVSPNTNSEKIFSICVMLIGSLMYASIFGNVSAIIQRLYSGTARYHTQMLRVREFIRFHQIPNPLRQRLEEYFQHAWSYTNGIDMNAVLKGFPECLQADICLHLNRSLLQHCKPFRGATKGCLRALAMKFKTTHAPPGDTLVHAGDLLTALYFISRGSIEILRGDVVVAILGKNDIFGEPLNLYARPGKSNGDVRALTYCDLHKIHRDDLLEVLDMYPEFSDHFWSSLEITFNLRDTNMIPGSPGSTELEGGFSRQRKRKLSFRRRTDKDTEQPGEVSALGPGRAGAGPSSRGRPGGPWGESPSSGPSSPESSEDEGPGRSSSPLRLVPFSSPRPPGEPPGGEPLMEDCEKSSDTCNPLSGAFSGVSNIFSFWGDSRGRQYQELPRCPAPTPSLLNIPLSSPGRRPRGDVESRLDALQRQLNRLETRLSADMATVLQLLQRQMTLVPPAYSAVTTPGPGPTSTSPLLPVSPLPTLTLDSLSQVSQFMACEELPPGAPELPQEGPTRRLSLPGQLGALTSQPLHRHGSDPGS
Thyroid hormone receptor beta (Homo sapiens), sequence (P10828 whole entry, looked up): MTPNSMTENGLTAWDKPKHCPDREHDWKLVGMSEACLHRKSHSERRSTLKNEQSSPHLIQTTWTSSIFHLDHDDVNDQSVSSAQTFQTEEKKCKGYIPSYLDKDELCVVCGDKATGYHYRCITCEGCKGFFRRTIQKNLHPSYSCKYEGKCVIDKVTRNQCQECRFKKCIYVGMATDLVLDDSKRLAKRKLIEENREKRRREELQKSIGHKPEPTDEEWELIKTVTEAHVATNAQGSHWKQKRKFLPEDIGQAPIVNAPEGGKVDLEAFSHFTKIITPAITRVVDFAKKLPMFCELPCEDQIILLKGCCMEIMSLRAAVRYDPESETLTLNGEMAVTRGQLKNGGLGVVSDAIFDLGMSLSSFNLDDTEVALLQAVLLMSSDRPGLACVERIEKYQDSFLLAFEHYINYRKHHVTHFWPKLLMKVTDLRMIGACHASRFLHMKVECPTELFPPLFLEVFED

Regarding `N=C(N)c1ccc(OCCCCCOc2ccc(C(=N)N)cc2)cc1`, the activity change % (negative = inhibition) in test [1] is -26.1% (inactive). Further, the Potency entry in [2] and in test [3] was “inactive” throughout.

With `CO[C@@H]1[C@@H](OC(N)=O)[C@@H](O)[C@H](Oc2ccc3c(O)c(NC(=O)c4ccc(O)c(CC=C(C)C)c4)c(=O)oc3c2C)OC1(C)C`, the Potency result in test [4] was “inactive”.

Turning to `CS(=O)(=O)c1ccc([C@@H](O)[C@@H](CO)NC(=O)C(Cl)Cl)cc1`, the Potency result in test [4] is “inactive”.

Regarding `C[C@@H]1CN(c2c(F)c(N)c3c(=O)c(C(=O)O)cn(C4CC4)c3c2F)C[C@H](C)N1`, in test [4], the Potency entry was “inactive”.

On to `CNC(=O)c1cc(Oc2ccc(NC(=O)Nc3ccc(Cl)c(C(F)(F)F)c3)cc2)ccn1`, for which the Potency in test [5] is 18.7 µM (active); in test [7], 9.43 µM (active). In addition, in [6], the compound was called inactive. The viability (% of control) in test [8] is -0.0117%. The viability, percent of control in test [9] stood at 1.39%.

For the compound `NC(N)=NC(N)=NCCc1ccccc1`, the Potency in test [10] was 37.6 µM (active). Moreover, the activation in [11] is 7.9% (inactive) and 8.21% (inactive).

As for `CN(C)CCc1c[nH]c2ccc(CS(=O)(=O)N3CCCC3)cc12`, the Potency result in [2] and in test [3] was “inactive” throughout.

On to `O=c1cc(O)c(Cl)c[nH]1`, for which the Potency result in test [2] and in [3] was “inactive” throughout.

For the compound `O[C@@H](CNC[C@H](O)[C@H]1CCc2cc(F)ccc2O1)[C@@H]1CCc2cc(F)ccc2O1`, the Potency entry in test [2] was “inactive”.

For `COCCCOc1cc(C[C@@H](C[C@H](N)[C@@H](O)C[C@H](C(=O)NCC(C)(C)C(N)=O)C(C)C)C(C)C)ccc1OC`, the Potency result in test [2] was “inactive”.

In the case of `Cc1cccc(Nc2ccncc2S(=O)(=O)NC(=O)NC(C)C)c1`, the Potency result in [2], in [3] and in test [12] was “inactive” in each case.

Turning to `COC(=O)Nc1nc2ccc(C(=O)c3ccccc3)cc2[nH]1`, the Potency entry in test [2], in test [3] and in test [12] was “inactive” throughout.

On to `O=C(O)c1cccnc1`, for which the Potency result in test [2], in test [3] and in test [12] was “inactive” throughout.

Values taken from PubChem BioAssay (NCATS).
